Screening results deposited in PubChem BioAssay by National Center for Advancing Translational Sciences (NCATS).
This excerpt belongs to a sample that is enriched for hits.
AMA1-RON2 inh: AMA1-RON2 (P. falciparum) interaction inhibition. AlphaScreen AMA1-biotinylated RON2 peptide binding. Potency, µM (series often up to 58.2 µM), for inactives: top-dose activity change, negative = inhibition, hits mostly inhibitors. actives 0.2% (n = 360,000); active = well fitted inhibition curve with a large enough effect; inconclusive = small, poorly fitted or top-dose-only effect; inactive = no such curve, though single readings can be large or run the other way;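 also: potency is read from the fitted curve at half-maximal effect; 0% = vehicle wells and -100% = peptide control; nearly all actives have a fitted effect of over 45% in size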
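AMA1 (3D7) with his tag at 25 nM final met compounds first, then biotinylated RON2 peptide at 25 nM; detection used donor plus acceptor beads, 10 µg/mL apiece, read by AlphaScreen after 30 min at room temperature.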
Shiga toxin inh: inhibitors of Shiga toxin in Vero cells. Vero cells, Shiga toxin protein synthesis inhibition reporter. inhibition, % at 38.7 µM. actives 9.2% (n = 290,000); in the data active = inhibition mostly above about 28%, no sharp cut-off; inactive = mostly below about 43%; also: 0% is about no effect
CHX counter: affects cycloheximide protein synthesis inhibition readout, counter-screen; actives 12% (n = 300,000); AID 2314; cell reporter, cycloheximide protein synthesis inhibition counterscreen; max response, %; in the data active = max response mostly above about 13%, no sharp cut-off; inactive = mostly below about 14%; also: read at 38.3 µM for the half of the compounds with a filed dose; 0% is about no effect
MARV entry inh: inhibitors of Marburg virus binding or cell entry; Marburg virus pseudotyped entry inhibition, cell reporter; Potency, µM (highest dose often 37.8 µM), for the others: at the top dose activity change, negative = inhibition, usual class: inhibitors; actives 1.8% (n = 300,000); AID 540276; calls by dose curve; tested in HEK293 cells; also: potency is read from the fitted curve at half-maximal effect; % is scaled to controls: 0 for no effect and ±100 for the full control effect
LASV entry inh: Lassa virus entry inhibition; Potency, µM (doses to about 37.9 µM), inactives show at the highest dose activity change, negative = inhibition, most hits filed as inhibitors; actives 1.2% (n = 300,000); Lassa virus pseudotype entry inhibition, cell reporter; calls by dose curve; tested in HEK293 cells; also: potency is read from the fitted curve at half-maximal effect; % is scaled to controls: 0 for no effect and ±100 for the full control effect; nearly all actives have a fitted effect of over 50% in size
Numbers without * were called inactive; [ ] = remark or other dose.

Results for S=C(NCCc1ccccc1)NCc1cccc(Cl)c1 ?
AMA1-RON2 inh: 13%; Shiga toxin inh: 23*; CHX counter: 19; MARV entry inh: inconclusive; LASV entry inh: -5%[46.1 µM]

Results for CCCCC(=O)Nc1cccc(-c2nc3ncccc3o2)c1 ?
AMA1-RON2 inh: -2%; Shiga toxin inh: 33; CHX counter: 7; MARV entry inh: 7%; LASV entry inh: -5%

How did CN(C(=O)CCc1nnc(-c2ccc(-c3ccccc3)cc2)o1)C1CCOCC1 do in these assays?
AMA1-RON2 inh: 6%; Shiga toxin inh: 30*; CHX counter: 13; MARV entry inh: -30%; LASV entry inh: inconclusive

What do the screens show for `COc1ccc(CNC(=O)C(=O)NCC2OCCN2S(=O)(=O)c2ccc(F)cc2)cc1` (stereo not given)?
AMA1-RON2 inh: -3%; Shiga toxin inh: 32*; CHX counter: 28*; MARV entry inh: -7%; LASV entry inh: -4%

How did O=C(c1cccs1)N1C[C@@H](O)[C@@H](n2cc(C3CC3)nn2)C[C@@H]1c1ccccc1 do in these assays?
LASV entry inh: 8%[46.1 µM]

Results for Cc1ccc(NC(=O)/C=C2\NC(=O)CS2)cc1 ?
AMA1-RON2 inh: -6%; Shiga toxin inh: 62*; CHX counter: 45*; MARV entry inh: 10%[46.1 µM]; LASV entry inh: 10%

How did c1ccc(CNc2ncnc3c2ncn3C2CCCCO2)cc1 (stereo not given) do in these assays?
AMA1-RON2 inh: 3%; Shiga toxin inh: 52; CHX counter: 32*; MARV entry inh: 16%; LASV entry inh: 12%

Results for COc1ccc(C(=O)Nc2ccc(C(=O)Nc3cccnc3)cc2)cc1 ?
AMA1-RON2 inh: 1%; CHX counter: -2; MARV entry inh: inconclusive; LASV entry inh: inconclusive

What do the screens show for `CC[n+]1c(/C=C/C=C/c2ccc(N(C)C)cc2)sc2ccccc21`?
AMA1-RON2 inh: 18µM*; Shiga toxin inh: -4; CHX counter: -3; MARV entry inh: 1.8µM*; LASV entry inh: inconclusive

Results for Cc1ccc(/C=N/NC(=O)c2nnn(-c3nonc3N)c2CNc2ccccc2)cc1 ?
AMA1-RON2 inh: 19%; Shiga toxin inh: -12; CHX counter: -4

Results for COc1ccccc1OCC(=O)Nc1c(C(=O)c2ccc(F)cc2)oc2ccccc12 ?
MARV entry inh: inconclusive; LASV entry inh: 1%[46.1 µM]

How did O=C(O)c1cc([N+](=O)[O-])c(Sc2nc3ccccc3[nH]2)c([N+](=O)[O-])c1 do in these assays?
AMA1-RON2 inh: -1%; Shiga toxin inh: 21; CHX counter: -4

What do the screens show for `CCC(=O)Oc1ccc(C2Nc3ccccc3-c3nnc(SC)nc3O2)cc1` (stereo not given)?
MARV entry inh: -15%[46.1 µM]; LASV entry inh: -4%[46.1 µM]

Results for CN(C(=O)c1ccc(COc2ccccc2Br)o1)c1ccccc1 ?
AMA1-RON2 inh: 11%; Shiga toxin inh: 27*; CHX counter: 15*; MARV entry inh: -16%; LASV entry inh: -17%

What do the screens show for `CCCCCCCCCCC/C=C\C(C)(C)/C=C\CCCC(=O)O`?
MARV entry inh: inconclusive; LASV entry inh: 9%

How did Cc1[nH]n(-c2ccccc2)c(=O)c1N=Nc1nccs1 do in these assays?
AMA1-RON2 inh: 30%; Shiga toxin inh: 26; CHX counter: 14*; MARV entry inh: inconclusive; LASV entry inh: inconclusive

How did O=C(CC(=O)c1ccccc1O)c1ccc(F)cc1 do in these assays?
AMA1-RON2 inh: 17%; Shiga toxin inh: 70*; CHX counter: 49*; MARV entry inh: inconclusive; LASV entry inh: inconclusive

How did C=CCN(C(=O)c1csnn1)C(C(=O)NCc1ccc(F)cc1)c1ccccc1F (stereo not given) do in these assays?
AMA1-RON2 inh: -4%; Shiga toxin inh: 15; CHX counter: -4; MARV entry inh: inconclusive; LASV entry inh: inconclusive

What do the screens show for `CN(C)c1ccc(N/C=C/C(=O)c2ccco2)cc1`?
AMA1-RON2 inh: -4%; Shiga toxin inh: 91*; CHX counter: 49*; MARV entry inh: 3.7µM*; LASV entry inh: inconclusive

Results for O=C(C1CCC1)N1CCN(S(=O)(=O)c2ccc(Br)cc2Cl)CC1 ?
AMA1-RON2 inh: -14%; MARV entry inh: -2%; LASV entry inh: inconclusive

How did CCOC(=O)c1c(C)[nH]c(C(=O)N(C)CC(=O)Nc2ccc(OC)cc2)c1C do in these assays?
AMA1-RON2 inh: 0%

Results for Nc1nc(-c2ccc3ccccc3c2)cs1 ?
AMA1-RON2 inh: -7%; Shiga toxin inh: 86*; CHX counter: 43*; MARV entry inh: inconclusive; LASV entry inh: 19%

What do the screens show for `Cc1ccc(-c2cc3nc(C)cc(NCc4ccco4)n3n2)cc1`?
AMA1-RON2 inh: 9%; Shiga toxin inh: 59*; CHX counter: 55*; MARV entry inh: inconclusive; LASV entry inh: 40%[14.3 µM]

What do the screens show for `CC(=O)c1ccc(-c2nc3c4ccccc4ccn3c2C(C)=O)o1`?
AMA1-RON2 inh: -1%; Shiga toxin inh: -36; CHX counter: 16; MARV entry inh: 1µM*; LASV entry inh: 1.3µM*

Results for COc1ccc(C2=NN(c3ccc(C(=O)O)cc3)C(c3ccc(OC)c(OC)c3)C2)cc1 (stereo not given) ?
AMA1-RON2 inh: 0%; Shiga toxin inh: 53*; CHX counter: 39*; MARV entry inh: 4%[46.1 µM]; LASV entry inh: 7%[46.1 µM]

What do the screens show for `Cc1cc2c(cc3c(SCc4ccccc4Cl)nnc(C)n32)o1`?
LASV entry inh: 10%[46.1 µM]

Results for COc1ccc(NC(=O)Nc2cccnc2)cc1 ?
AMA1-RON2 inh: -11%; Shiga toxin inh: 44*; CHX counter: 23*; MARV entry inh: -9%[46.1 µM]; LASV entry inh: 0%

What do the screens show for `CCOP(=O)(OCC)/C(C#N)=C/c1c[nH]c2ccccc12`?
AMA1-RON2 inh: 5%; Shiga toxin inh: 7; CHX counter: -2

How did O=C(/C=C/c1ccc2ccccc2n1)c1cc(Br)ccc1O do in these assays?
AMA1-RON2 inh: -3%; Shiga toxin inh: 80*; CHX counter: 43*

How did CCc1nnc(NS(=O)(=O)c2ccc(N/C=C/C(=O)c3ccc(C)cc3)cc2)s1 do in these assays?
AMA1-RON2 inh: 3%; Shiga toxin inh: 93*; CHX counter: 39*; MARV entry inh: 3%; LASV entry inh: -1%

Results for O=C(CCCCCNC(=O)c1ccccc1)N/N=C/c1ccco1 ?
AMA1-RON2 inh: 7%; Shiga toxin inh: 5; CHX counter: -2; MARV entry inh: -10%[46.1 µM]; LASV entry inh: 18%[46.1 µM]

How did Cc1ccc2nc(N3C(=O)C(O)=C(C(=O)c4ccco4)C3c3ccc(C)o3)sc2c1 (stereo not given) do in these assays?
AMA1-RON2 inh: 8%; Shiga toxin inh: 80*; CHX counter: 31*; MARV entry inh: -29%[46.1 µM]; LASV entry inh: 3%

What do the screens show for `COc1ccccc1-c1nnc(SCC(=O)Nc2nc(-c3ccccc3)cs2)n1C`?
AMA1-RON2 inh: -26%; Shiga toxin inh: 28; CHX counter: 12; MARV entry inh: 23µM*; LASV entry inh: 23µM*

How did CCc1cccc(CC)c1NC(=O)C1CC(=O)N(c2ccc3c(c2)OCCO3)C1 (stereo not given) do in these assays?
AMA1-RON2 inh: 6%; Shiga toxin inh: 25; CHX counter: 13; MARV entry inh: inconclusive; LASV entry inh: -4%

What do the screens show for `CCN(CC)CCCNC(=O)c1cc(-c2ccc(Cl)cc2)on1`?
AMA1-RON2 inh: 0%; Shiga toxin inh: 6; CHX counter: 1; MARV entry inh: inconclusive; LASV entry inh: 0%

What do the screens show for `COc1ccc(Nc2nc(N)nc(CSC(=S)N3CCN(C)CC3)n2)cc1`?
AMA1-RON2 inh: -15%; Shiga toxin inh: 19; CHX counter: 17*
